T1: UNK ZnF1-3 (human, UniProt Q9C0B0 31-174)
T1 sequence: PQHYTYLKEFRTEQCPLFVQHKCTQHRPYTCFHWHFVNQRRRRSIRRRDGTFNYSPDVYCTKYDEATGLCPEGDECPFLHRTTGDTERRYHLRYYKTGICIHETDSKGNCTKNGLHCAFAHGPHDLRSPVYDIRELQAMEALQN

B1: chr1:241675328:241675329:-_ENSG00000091483_ENST00000366560|hu_mus|FALSE|FALSE (ssRNA)
RNA: GGGAGUUCUACAGUCCGACGAUCGCUUUUGUUAACAUGAUCAUUGGGGUGCACAGGCUUCUUGCUGCCAAGUUCACCUCCUAACAUUUCAAUUGCUCUGUUGCUAAUGACUUCAUUUACAUUCAUGUUUGUCUGGGUUCCUGACAACAGAGGAUUGAGCAUCA
B2: chr17:45747064:45747065:+_ENSG00000108424_ENST00000290158|hu_hu|hu_hu_hu_mus_True|38_108 (ssRNA)
RNA: GGGAGUUCUACAGUCCGACGAUCGCCUACAGUCCAUGCUGUUGUGUCUCGAACAACUACACUGGGGUCUUUCAUUAGUUCUAUUAGGGUGGGCAUAGCCUGUAUAACUAAUGGUUUCAGUUGAUUAGGCUCUGGUCCUUCCAACAACAGAGGAUUGAGCAUCA
B3: chr18:10010020:10010021:-_ENSMUSG00000047879_ENSMUST00000092096|mus_hu|FALSE|FALSE (ssRNA)
RNA: GGGAGUUCUACAGUCCGACGAUCCUCGGCAAACUGUGGGAAAGCCAUGUGCAAAAACUGCAGUAGAAUAAUAGGUGGAAUACUGGAAGAAGUUUUAUCCAUGGAAUCAAACAAAUCUCUAAGGGCUGCAGUAAUAUACUGCGCCAACAGAGGAUUGAGCAUCA
B4: chr7:149068622:149068623:-_ENSMUSG00000025139_ENSMUST00000001950|mus_hu|mus_mus_mus_hu_False|68_98 (ssRNA)
RNA: GGGAGUUCUACAGUCCGACGAUCGUGAGGCCUCUGAGUGAGGUUCCUGGUCUGUCCUGGGUUAGAGCUGCUGGUAACACGGAACAUACCAUCUAGAACGUUCCAGUCCCGCCUGACACCUUCAUUCCCAAUGGAGAAGAAAUCCAACAGAGGAUUGAGCAUCA
B5: chr7:141445308:141445309:+_ENSG00000106028_ENST00000265304|hu_hu|hu_hu_hu_mus_False|48_68 (ssRNA)
RNA: GGGAGUUCUACAGUCCGACGAUCUAUGAUUGUUGUUGCUUGCCGCCUCACAUUGUUUUUAUCCAUGUAUUCACCAUAGUCCACUUUCCCUUCCAAAAAUAUACGAGCCCCCUUUUUCACAUACUGAUAUGCCACAUCUCUGAGCAACAGAGGAUUGAGCAUCA
B6: 120768192_120770490_416_CDS_ENSMUSG00000043207_ENSMUST00000058754|mouse|control|control (ssRNA)
RNA: GGGAGUUCUACAGUCCGACGAUCGCUGAAGGUACUUUUAUCCAGUUGAUACAAUCGAGAUUUCUCAAACGUGUCCGAAUCCAUGAUCUGUUCUAACUCUGCUGGUACGCGAGUCGUCGUUUUGUAUAUCCUUCUCUGCCGCUGCAACAGAGGAUUGAGCAUCA
B7: chr1:163117127:163117128:-_ENSG00000143248_ENST00000313961|hu_mus|hu_hu_hu_mus_False|18_78 (ssRNA)
RNA: GGGAGUUCUACAGUCCGACGAUCUGCUACAAAGGAUGUAACUCAACUCACAGGGCAUGAUUUCAUAGCCUGACCAGAUGACUACUUGAUUAGCUCCUUAUAAAAUUCAGAGCGCACAAAGCGAGGCAGAGAAUCCUUCUCCAUCAACAGAGGAUUGAGCAUCA
B8: chr15:76909541:76909542:-_ENSMUSG00000033565_ENSMUST00000166610|perfect_dup|FALSE|FALSE (ssRNA)
RNA: GGGAGUUCUACAGUCCGACGAUCAACAUGAUCAAUAAUUUAUACACAUGGAGAGUAAUACAAAAAAAUAAGGAAUAAAAGCUAAAGAUCUAACUACUCCGACCUUCACAAUUCCAGCUACUUGAUAAUAAUAGGAGUAACCCACAACAGAGGAUUGAGCAUCA
B9: chr1:163117127:163117128:-_ENSG00000143248_ENST00000313961|hu_mus|hu_hu_hu_mus_False|48_78 (ssRNA)
RNA: B7 RNA with G92A, A123G
B10: chr20:57570089:57570090:+_ENSG00000101158_ENST00000344018|hu_mus|FALSE|FALSE (ssRNA)
RNA: GGGAGUUCUACAGUCCGACGAUCACUCCCACACACACACAUACAACUCAACAUUACUCUUGGAAACUUAAAGUAACUGACCAUCUGGGUCAUAGGAAGGAAACUUACAUAAACCCUUCAUGAAGUGUCCCAGCUGCUAGAUUCCAACAGAGGAUUGAGCAUCA
B11: chr15:76909541:76909542:-_ENSMUSG00000033565_ENSMUST00000166610|perfect_dup|motif|central (ssRNA)
RNA: B8 RNA with U82G, A83G
B12: chr1:60041781:60041782:+_ENSMUSG00000041040_ENSMUST00000036540|mus_hu|mus_mus_mus_hu_False|18_88 (ssRNA)
RNA: GGGAGUUCUACAGUCCGACGAUCAAGUUUACAAUAGUAAAGUAAAUCAAAUUUAGUCAAAUUUUCUUUUAUUUUCCUUCACAAAAGAAAAUCUUUAUAACCCAGUCCUAGUCUUGGCAGAGAAAGCAGCUAUAAAUUCUGACUCAACAGAGGAUUGAGCAUCA
B13: 168352429_168352549_4431_CDS_ENSG00000130396_ENST00000400822|human|control|control (ssRNA)
RNA: GGGAGUUCUACAGUCCGACGAUCAAUGUACUGCAAGUCUCUGCGCUCGAUCGUGCGGGGCUGCUGCUGAGGCUGCAGCUCCCGAAUGACUGUUUCCUGUGGCCGCUGGAGUGUGGAAGGCUUUUCGGGCUUCAUCUGCUGUGCCAACAGAGGAUUGAGCAUCA
B14: chr2:201681052:201681053:+_ENSG00000082153_ENST00000409600|hu_hu|FALSE|FALSE (ssRNA)
RNA: GGGAGUUCUACAGUCCGACGAUCUUUUACUUCAUCUUCAAAACCUUUCUCCAGGUAUUUGUAGCGCCUGAUUAACUUGUUAAAAACCUGAGCAAAUGCUUGCAUGGUCUCUAGAUCUUCUUGGGCUGCAAACACGCAGACAUCCAACAGAGGAUUGAGCAUCA

Positions count from the first letter of the chain named. Over roughly 24,000 sequences, “enrichment r” has its median near 0.99; the highest 2% begin near 3.7. This is one part of a sample in which the highest values are shown more often than they occur.

This test addresses T1, UNK ZnF1-3. The test is described as follows: nsRBNS (natural sequence RNA bind-n-seq); RBNS binding buffer (assumed for nsRBNS): 25 mM Tris pH 7.5, 150 mM KCl, 3 mM MgCl2, 0.01% Triton X-100, 500 ug/ml BSA, 20 U/ml SUPERase-In, 4 C; UNK is unkempt and MSI1 is Musashi-1; names of the RNAs are library labels; protein concentration not given here; high values mean tight binding.
For the molecule B1, the binding signal came out at 0.274 enrichment R.
Then B2, with 0.577 enrichment R; and B3, with 1.59 enrichment R; and B4, with 0.742 enrichment R.
Then B5, with 0.799 enrichment R; and B6, with 0.656 enrichment R.
In turn, B7 yielded a binding signal of 0.919 enrichment R.
Regarding B8, the binding signal was found to be 6.42 enrichment R.
Then B9, with 1.08 enrichment R; and B10, with 1.41 enrichment R.
Then B11, with 8.91 enrichment R; and B12, with 0.9 enrichment R; and B13, with 0.667 enrichment R.
Molecule B14 showed a binding signal of 0.452 enrichment R.
